In PubChem BioAssay (NCATS):
Several values for one entry are separate records, joined by “and”; a condition that tells them apart may be missing. Equal values may be shown once. Records with an inconclusive call do not appear. Activity calls are given as the source filed them. Unless noted, calls come from the whole dose curve; as a rule, active = well fitted curve in the direction sought with a large enough effect; inconclusive = small, poorly fitted or top-dose-only effect, or another doubt; inactive = no such curve, though single readings can be large; an effect the other way counts as inactive or inconclusive.

Experiments:
[1] = target: Thioredoxin reductase 1, cytoplasmic (Rattus norvegicus) (UniProt O89049); experiment: qHTS Assay for Inhibitors of Mammalian Selenoprotein Thioredoxin Reductase 1 (TrxR1) (AID 488773); settings: Potency: inhibition; note: nearly all actives have a fitted effect of over 40% in size; note: potency is the fitted concentration of half-maximal effect
Outline: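 Inhibition is scored from the loss of NADPH fluorescence between first and last reads of an 8-min kinetic run. Selenite (400 uM) was the substrate, added after 15 min compound preincubation at room temperature.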

[2] = target: Flap endonuclease 1 (Homo sapiens) (UniProt P39748); experiment: qHTS Validation Assay for the Inhibitors of Human Flap endonuclease 1 (FEN1) (AID 488816); note: potency is the fitted concentration of half-maximal effect
Outline: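 qHTS format: compounds and 10 nM FEN1 incubated 15 min at room temperature before adding 50 nM substrate. Cleavage followed by reads at 0 and 15 min; normalized data fitted to a four-parameter Hill curve.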

[3] = target: Chromobox protein homolog 1 (Homo sapiens) (UniProt P83916); experiment: qHTS Validation Assay for Inhibitors of HP1-beta Chromodomain Interactions with Methylated Histone Tails (AID 488953); note: nearly all actives have a fitted effect of over 50% in size; note: potency is the fitted concentration of half-maximal effect
Outline: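 Disruption of preformed HP1-beta:H3K9me3 peptide complexes (both 50 nM, PBS pH 7.4 with 0.01% Tween-20) is measured by AlphaScreen after 30 min compound exposure at room temperature, using streptavidin donor and nickel chelate acceptor beads at 10 ug/mL final.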

[4] = target: Thyrotropin receptor (Homo sapiens) (UniProt P16473); experiment: qHTS Assay for Antagonists of the Thyroid Stimulating Hormone Receptor (AID 488980); note: series mostly up to about 58 µM; 0% is about no effect
Outline: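 Readout is cAMP by HTRF competition between cellular cAMP and cAMP-d2 for a cryptate-labelled antibody. Antagonism was assessed in TSHR-transfected HEK293 cells stimulated with 4 nM TSH (EC80, final) in the presence of RO 20-1724.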

[5] = target: D(1A) dopamine receptor (Homo sapiens) (UniProt P21728); experiment: HTS Assay for Allosteric Agonists of the Human D1 Dopamine Receptor: Primary Screen for Agonists (AID 488981); note: 0% is about no effect
Outline: (§1)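 Calcium flux in an inducible, force-coupled HEK293 Trex D1 line (overnight at 30 C): agonist mode is the 180 s kinetic read after compound; potentiator mode is the following 180 s read after dopamine at EC20.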

[6] = target: D(1A) dopamine receptor (Homo sapiens) (UniProt P21728); experiment: HTS Assay for Allosteric Agonists of the Human D1 Dopamine Receptor: Primary Screen for Potentiators (AID 488982); note: 0% is about no effect
Outline: as §1

[7] = Validation screen for small molecules that induce genotoxicity in human embryonic kidney (HEK293T) cells expressing luciferase-tagged ELG1 (AID 493106); note: potency is the fitted concentration of half-maximal effect
Outline: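 Cells were dispensed at 2,000 per well, then 23 nL compound or DMSO was pinned in. After 16 hr at 37 °C and 5% CO2, ONE-Glo reagent was added. Luciferase activity was measured following 30 min at room temperature.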

[8] = target: Thyrotropin-releasing hormone receptor (Homo sapiens) (UniProt P34981); experiment: qHTS for Small Molecule Agonists and Allosteric Enhancers of Human TRH Receptor: Validation Screen for Agonists (AID 493127;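 active = calcium activation more than 3 SD above the typical response in the agonist read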;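 note: intracellular calcium rise by fluo-8 fluorescence before TRH EC20 addition; 0% is about no effect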); settings: TRH receptor agonist cell assay; at 2 µM; stronger effect = higher value
Outline: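 Compounds are added by online pintool to dye-loaded TRHR cells while fluorescence is recorded every second. A rise in calcium signal during the agonist read marks activation; a later 10 nM TRH addition (EC20) serves the separate enhancer mode.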

[9] = qHTS for Inhibitors of Cell Surface uPA Generation: Validation Assay (AID 493164);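 note: RAW 264.7 macrophage cells exposed to compound for 18 h; 0% is about no effect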
Outline: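 ATP-Lite luminescence read-out: ATP remains high when uPA activity-dependent LF translocation into the cytoplasm is blocked. RAW 264.7 cells, 18 h compound exposure at 37 C; 7-point titration, 2.45 nM to 38.3 uM final.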

[10] = target: Galactokinase (Homo sapiens) (UniProt P51570); experiment: qHTS Validation Assay for Inhibitors of Human Galactokinase (GALK) (AID 493189); note: 0% is about no effect
Outline: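 5 nM GALK / 100 uM galactose / 35 uM ATP, 20 mM HEPES pH8.0, 5 mM MgCl2, 60 mM NaCl, 1 mM DTT, 0.01% BSA (final). RT 1 h; Kinase-Glo Plus luminescence.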

[11] = Validation screen for small molecules that induce DNA re-replication in SW480 colon adenocarcinoma cells (AID 504364); note: potency is the fitted concentration of half-maximal effect
Outline: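 Image-based qHTS: compounds were incubated with SW480 cells for 48 hr, nuclei stained with Hoechst, and per-nucleus fluorescence intensity scanned to flag cells with excess DNA content.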

[12] = target: Peptidyl-prolyl cis-trans isomerase NIMA-interacting 1 (Homo sapiens) (UniProt Q13526); experiment: qHTS Validation Assay to Find Inhibitors of Pin1 (AID 504536; active = well fitted inhibition curve with a large enough effect in the polarisation, with a control signal flat, not every such curve was filed as active; the % refers to the polarisation;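 note: 0% = full Pin1 enzyme wells and -100% = no-enzyme wells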)
Outline: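 Fluorescence polarization competition: compounds (titration) displace HiFluor-488-labeled Pin1-1b peptide from Pin1 (0.3 uM final) in pH 7.5 HEPES buffer with DTT, 10 min at room temperature; %Activity normalized to no-enzyme wells, curves fitted.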

[13] = target: phosphoglycerate mutase (Leishmania major) (UniProt Q4Q090); experiment: qHTS Validation Assay to Find Inhibitors of Phosphoglycerate Mutase (AID 504548); settings: Potency: inhibition qHTS; note: potency is the fitted concentration of half-maximal effect
Outline: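 Inhibition of L. major PGAM was assessed by Kinase-GloPlus luminescence following a 45-minute room-temperature reaction with enzyme at 1.25nM final.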

[14] = target: Ubiquitin carboxyl-terminal hydrolase 1 (Homo sapiens) (UniProt O94782); experiment: Inhibitors of USP1/UAF1: Pilot qHTS (AID 504865); note: nearly all actives have a fitted effect of over 35% in size; note: potency is the fitted concentration of half-maximal effect
Outline: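 In 50mM HEPES pH 7.8 containing 0.5mM EDTA, 1mM TCEP, 0.1 mg/ml BSA and 0.01% Tween-20, 1nM USP1/UAF1 is exposed to compound for 15 min, then Ub-Rho (150nM final) is added and fluorescence is read over time.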

[15] = target: Methanococcus maripaludis chaperonin (MmCpn) (UniProt Q6LX38); experiment: High-Throughput Screening for Modulators of Cytosolic Chaperonin Activity: MmCpn Primary Screen (AID 488978);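 note: 50 nM MmCpn enzyme hydrolysing 30 µM ATP at 37 °C; 0% is about no effect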
Outline: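 Steps: chaperonin 50 nM final; add compound, 5 min RT; start with ATP, 30 uM final; hold 10 min at 37C; add ADP Transcreener HTRF reagent, 5 min; read ex 320, em 590 and 665 nm.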

[16] = target: Phosphoglycerate kinase, glycosomal (Trypanosoma brucei brucei) (UniProt P07378); experiment: qHTS Validation Assay to Find Inhibitors of Phosphoglycerate Kinase (AID 504547);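 note: control wells lack PGK and mark full inhibition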
Outline: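 Luminescence end-point (Kinase-Glo Plus, 10 min) after a 60 min room-temperature coupled reaction. GAPDH at 100nM final supplies 1,3-BPG to PGK. Buffer: 100mM TEA pH 7.6, 5mM MgCl2, 0.01% Tween-20. Wells lacking PGK served as controls.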

[17] = target: DNA dC->dU-editing enzyme APOBEC-3G (Homo sapiens) (UniProt Q9HC16); experiment: qHTS for inhibitors of Vif-A3G interactions: Validation (AID 588379); note: 0% is about no effect
Outline: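 Yellow fluorescence (Ex 488, Em 500-530) of Vif-coexpressing HeLa A3G-eYFP cells, scanned by Acumen cytometer, reports blocked A3G degradation. Cells plated at 700/well overnight at 37 deg C before compound addition, then a further overnight compound incubation at 37 deg C.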

[18] = target: ATP-dependent 6-phosphofructokinase (Trypanosoma brucei brucei) (UniProt O15648); experiment: qHTS Assay to Find Inhibitors of T. brucei phosphofructokinase: hit validation (AID 492961);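 note: luminescence reports ADP formed as PFK phosphorylates fructose-6-phosphate with ATP; series mostly up to about 51 µM; % is set by controls: 0 for no effect and ±100 for the full control effect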
Outline: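 In this biochemical qHTS validation, titrated compounds were tested against 1.25 nM PFK with 0.1 mM ATP and 0.5 mM F6P. Percent activity came from controls lacking or containing enzyme.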

[19] = qHTS for Inhibitors of ATXN expression: Validation of Cytotoxic Assay (AID 588349); note: % is set by controls: 0 for no effect and ±100 for the full control effect
Outline: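 Titrated compounds are added to cultured HEK293 cells, which are then held at 37 degrees C for 72 hr; loss of intracellular ATP, measured with CellTiter Glo, indicates toxicity.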

[20] = Nrf2 qHTS screen for inhibitors: Validation (AID 493153; active = well fitted inhibition curve with a large enough effect in the main read-out, with a control signal flat, not every such curve was filed as active); settings: Potency: luciferase luminescence; viability change: measured here: cytotoxicity max response
Outline: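 A549 ARE_Fluc, 5% FBS OPTI-MEM; cpd titration, 18-24 h, 37°C/5% CO2. Read 1: CellTiter-Fluor (Ex 405/Em 525), cytotox. Read 2: luciferase lum, Nrf2 activity.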

Chain of Flap endonuclease 1 (Homo sapiens) (P39748 whole entry, looked up): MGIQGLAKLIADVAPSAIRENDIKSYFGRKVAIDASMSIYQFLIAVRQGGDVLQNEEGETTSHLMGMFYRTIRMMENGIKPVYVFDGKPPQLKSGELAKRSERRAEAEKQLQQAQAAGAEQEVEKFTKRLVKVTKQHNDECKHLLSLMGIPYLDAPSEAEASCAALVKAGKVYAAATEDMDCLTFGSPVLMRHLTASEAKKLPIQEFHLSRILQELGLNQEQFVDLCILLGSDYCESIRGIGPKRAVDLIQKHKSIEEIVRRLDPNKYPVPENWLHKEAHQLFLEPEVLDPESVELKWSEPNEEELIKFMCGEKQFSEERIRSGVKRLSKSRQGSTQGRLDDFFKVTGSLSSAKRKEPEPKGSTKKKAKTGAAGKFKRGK
Chain of Thioredoxin reductase 1, cytoplasmic (Rattus norvegicus) (O89049 whole entry, looked up): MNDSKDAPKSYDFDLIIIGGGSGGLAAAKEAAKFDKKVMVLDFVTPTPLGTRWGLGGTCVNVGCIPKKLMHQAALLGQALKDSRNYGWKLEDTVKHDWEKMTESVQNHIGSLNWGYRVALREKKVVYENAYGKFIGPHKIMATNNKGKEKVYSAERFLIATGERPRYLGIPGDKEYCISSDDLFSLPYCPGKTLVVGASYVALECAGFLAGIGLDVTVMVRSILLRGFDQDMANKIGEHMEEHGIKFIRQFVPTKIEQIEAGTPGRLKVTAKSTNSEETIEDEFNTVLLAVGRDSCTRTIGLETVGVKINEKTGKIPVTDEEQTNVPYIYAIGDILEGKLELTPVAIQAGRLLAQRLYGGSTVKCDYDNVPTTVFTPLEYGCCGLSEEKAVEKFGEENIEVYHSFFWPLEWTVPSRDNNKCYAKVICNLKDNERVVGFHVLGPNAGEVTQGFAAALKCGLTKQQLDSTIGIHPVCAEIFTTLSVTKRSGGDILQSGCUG
Chain of D(1A) dopamine receptor (Homo sapiens) (P21728 whole entry, looked up): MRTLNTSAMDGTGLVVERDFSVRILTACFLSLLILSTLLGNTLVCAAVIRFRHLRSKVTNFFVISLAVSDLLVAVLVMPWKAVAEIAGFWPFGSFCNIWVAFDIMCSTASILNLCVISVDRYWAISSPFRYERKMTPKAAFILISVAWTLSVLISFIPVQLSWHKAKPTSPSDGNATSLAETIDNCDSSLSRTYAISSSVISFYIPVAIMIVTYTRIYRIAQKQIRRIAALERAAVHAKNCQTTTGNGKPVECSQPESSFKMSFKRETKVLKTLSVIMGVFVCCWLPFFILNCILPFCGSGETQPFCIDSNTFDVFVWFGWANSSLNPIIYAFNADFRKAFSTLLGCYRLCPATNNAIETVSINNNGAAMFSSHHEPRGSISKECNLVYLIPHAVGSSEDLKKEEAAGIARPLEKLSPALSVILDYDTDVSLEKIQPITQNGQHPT
Chain of Methanococcus maripaludis chaperonin (MmCpn) (Q6LX38 1-543): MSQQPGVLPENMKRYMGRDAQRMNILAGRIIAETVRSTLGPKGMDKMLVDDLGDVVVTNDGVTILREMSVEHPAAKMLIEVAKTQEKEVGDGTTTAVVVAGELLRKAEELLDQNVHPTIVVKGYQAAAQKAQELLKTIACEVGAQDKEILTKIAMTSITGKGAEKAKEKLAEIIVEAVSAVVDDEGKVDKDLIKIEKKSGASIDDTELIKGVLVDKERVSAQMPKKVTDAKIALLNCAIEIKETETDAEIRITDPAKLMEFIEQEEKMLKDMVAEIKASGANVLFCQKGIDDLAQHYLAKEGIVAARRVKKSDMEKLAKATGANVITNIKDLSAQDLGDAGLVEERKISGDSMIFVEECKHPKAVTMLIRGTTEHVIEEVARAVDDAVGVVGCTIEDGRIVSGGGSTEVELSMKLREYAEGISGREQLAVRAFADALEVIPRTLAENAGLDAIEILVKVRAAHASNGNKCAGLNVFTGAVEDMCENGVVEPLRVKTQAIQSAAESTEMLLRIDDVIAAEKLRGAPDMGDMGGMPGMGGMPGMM
Chain of Peptidyl-prolyl cis-trans isomerase NIMA-interacting 1 (Homo sapiens) (Q13526 whole entry, looked up): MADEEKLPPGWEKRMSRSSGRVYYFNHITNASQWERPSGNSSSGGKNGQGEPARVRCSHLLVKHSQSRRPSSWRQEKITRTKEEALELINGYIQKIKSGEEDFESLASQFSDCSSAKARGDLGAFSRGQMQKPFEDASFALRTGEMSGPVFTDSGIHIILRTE
Chain of phosphoglycerate mutase (Leishmania major) (Q4Q090 1-553): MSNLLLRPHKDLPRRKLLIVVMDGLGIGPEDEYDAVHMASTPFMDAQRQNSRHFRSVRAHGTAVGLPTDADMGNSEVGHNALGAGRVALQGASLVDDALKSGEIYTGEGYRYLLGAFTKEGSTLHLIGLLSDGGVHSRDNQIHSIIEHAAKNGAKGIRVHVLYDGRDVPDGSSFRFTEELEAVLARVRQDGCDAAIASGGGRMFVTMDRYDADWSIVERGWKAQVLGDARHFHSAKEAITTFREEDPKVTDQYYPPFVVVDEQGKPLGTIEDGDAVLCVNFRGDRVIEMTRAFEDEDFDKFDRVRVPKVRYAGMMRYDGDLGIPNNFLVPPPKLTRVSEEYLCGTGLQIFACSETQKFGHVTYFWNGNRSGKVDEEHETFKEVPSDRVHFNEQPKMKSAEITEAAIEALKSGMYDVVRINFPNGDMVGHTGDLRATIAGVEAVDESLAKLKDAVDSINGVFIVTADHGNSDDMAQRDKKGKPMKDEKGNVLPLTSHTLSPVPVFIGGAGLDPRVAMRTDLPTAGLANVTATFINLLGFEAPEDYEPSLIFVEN
Chain of Thyrotropin receptor (Homo sapiens) (P16473 whole entry, looked up): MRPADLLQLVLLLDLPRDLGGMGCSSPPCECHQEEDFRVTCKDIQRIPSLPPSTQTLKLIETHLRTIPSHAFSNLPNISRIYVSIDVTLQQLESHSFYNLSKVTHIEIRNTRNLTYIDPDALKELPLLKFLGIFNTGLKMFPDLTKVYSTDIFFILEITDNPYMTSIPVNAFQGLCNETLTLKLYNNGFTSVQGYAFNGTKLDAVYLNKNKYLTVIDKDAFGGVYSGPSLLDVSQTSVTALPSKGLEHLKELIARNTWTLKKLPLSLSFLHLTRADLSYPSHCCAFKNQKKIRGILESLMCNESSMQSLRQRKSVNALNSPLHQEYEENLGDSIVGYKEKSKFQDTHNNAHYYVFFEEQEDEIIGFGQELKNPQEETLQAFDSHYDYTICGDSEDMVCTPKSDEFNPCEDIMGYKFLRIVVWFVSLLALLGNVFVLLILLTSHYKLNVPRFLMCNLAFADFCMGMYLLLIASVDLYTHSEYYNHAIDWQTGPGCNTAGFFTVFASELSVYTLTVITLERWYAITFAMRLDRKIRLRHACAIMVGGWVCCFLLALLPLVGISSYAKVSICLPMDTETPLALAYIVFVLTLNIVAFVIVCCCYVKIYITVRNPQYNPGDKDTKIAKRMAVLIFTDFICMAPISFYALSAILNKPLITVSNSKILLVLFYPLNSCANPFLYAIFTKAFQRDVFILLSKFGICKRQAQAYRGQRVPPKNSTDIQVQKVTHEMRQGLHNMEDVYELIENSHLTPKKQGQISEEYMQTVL
Chain of Chromobox protein homolog 1 (Homo sapiens) (P83916 whole entry, looked up): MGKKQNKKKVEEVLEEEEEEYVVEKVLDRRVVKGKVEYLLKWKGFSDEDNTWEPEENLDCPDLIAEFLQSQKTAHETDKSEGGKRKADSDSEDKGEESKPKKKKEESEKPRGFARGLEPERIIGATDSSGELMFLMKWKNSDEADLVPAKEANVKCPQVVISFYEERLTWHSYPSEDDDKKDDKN
Chain of Thyrotropin-releasing hormone receptor (Homo sapiens) (P34981 whole entry, looked up): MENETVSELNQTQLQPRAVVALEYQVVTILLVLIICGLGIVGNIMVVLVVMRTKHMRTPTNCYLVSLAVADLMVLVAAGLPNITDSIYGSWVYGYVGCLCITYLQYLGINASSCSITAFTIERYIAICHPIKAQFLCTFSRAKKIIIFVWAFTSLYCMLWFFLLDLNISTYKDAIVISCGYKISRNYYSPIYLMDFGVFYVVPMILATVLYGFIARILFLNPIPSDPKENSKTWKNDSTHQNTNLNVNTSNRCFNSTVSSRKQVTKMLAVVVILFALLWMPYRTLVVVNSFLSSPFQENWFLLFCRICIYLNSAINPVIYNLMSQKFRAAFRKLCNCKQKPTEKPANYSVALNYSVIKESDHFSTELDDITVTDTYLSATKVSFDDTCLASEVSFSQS
Chain of Ubiquitin carboxyl-terminal hydrolase 1 (Homo sapiens) (O94782 whole entry, looked up): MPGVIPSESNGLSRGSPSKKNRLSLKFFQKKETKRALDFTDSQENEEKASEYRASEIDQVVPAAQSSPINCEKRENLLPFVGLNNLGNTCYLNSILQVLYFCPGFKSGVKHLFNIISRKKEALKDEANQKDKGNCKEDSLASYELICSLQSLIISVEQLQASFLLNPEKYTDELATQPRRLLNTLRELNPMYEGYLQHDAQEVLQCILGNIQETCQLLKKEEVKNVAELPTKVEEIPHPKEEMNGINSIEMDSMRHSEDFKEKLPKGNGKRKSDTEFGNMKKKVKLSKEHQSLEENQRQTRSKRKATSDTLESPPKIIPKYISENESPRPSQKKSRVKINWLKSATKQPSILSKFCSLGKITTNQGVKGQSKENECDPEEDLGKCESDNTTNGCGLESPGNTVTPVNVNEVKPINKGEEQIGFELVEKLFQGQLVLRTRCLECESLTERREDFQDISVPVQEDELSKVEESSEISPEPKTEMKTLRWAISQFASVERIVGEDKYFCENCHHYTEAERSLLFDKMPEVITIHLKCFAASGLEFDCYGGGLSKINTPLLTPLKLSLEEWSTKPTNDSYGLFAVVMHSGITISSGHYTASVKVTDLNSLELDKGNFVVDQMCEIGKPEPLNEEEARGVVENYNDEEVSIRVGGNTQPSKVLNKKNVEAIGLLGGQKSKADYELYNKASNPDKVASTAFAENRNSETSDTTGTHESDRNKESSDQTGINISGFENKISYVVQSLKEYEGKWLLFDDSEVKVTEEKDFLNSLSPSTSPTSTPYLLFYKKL

O=Nc1c(-c2c(O)[nH]c3cc(Br)ccc23)[nH]c2ccccc12
inactive: Potency [1] | Potency [2] | outcome [4] | outcome [5] | Potency [6] | activation [8] -8.62% | outcome [9] | outcome [10] | Potency [11] | outcome [12] | Potency [14]
active: Potency [3] 2.82 µM | Potency [7] 0.92 µM | Potency [13] 21.3 µM

CCN(CC)C(=S)SSC(=S)N(CC)CC
inactive: Potency [2] | outcome [15] | outcome [4] | activation [8] 4% | outcome [9] | outcome [10] | outcome [12] | Potency [16] | Potency [13] | Potency [14]
active: Potency [3] 28.2 µM | Potency [7] 18.3 µM | Potency [11] 0.206 µM

CC(C)c1ccc2c(c1)c(SC(C)(C)C)c(CC(C)(C)C(=O)O)n2Cc1ccc(Cl)cc1
active: Potency [14] 25.1 µM and 50.1 µM
inactive: Potency [1] | Potency [3] | outcome [15] | outcome [4] | outcome [5] | Potency [6] | Potency [7] | activation [8] 1.38% | outcome [9] | outcome [10] | Potency [11] | outcome [12] | Potency [16] | Potency [13] | outcome [17]

CC1(C)C(=O)N(CCN2CCC(C(=O)c3ccc(F)cc3)CC2)c2ccccc21
inactive: Potency [1] | Potency [2] | outcome [15] | outcome [4] | outcome [5] | Potency [6] | Potency [7] | activation [8] 3.12% | outcome [9] | outcome [10] | Potency [11] | outcome [12] | Potency [16] | Potency [13] | Potency [14]

Nc1ccn([C@@H]2O[C@H](CO)[C@@H](O)C2O)c(=O)n1 (stereo partly drawn)
inactive: Potency [1] | Potency [2] | Potency [3] | outcome [15] | outcome [5] | Potency [6] | outcome [18] | Potency [7] | outcome [9] | outcome [12] | Potency [16] | Potency [13] | Potency [14] | outcome [19]

Nc1nc(OCc2ccccc2)c2[nH]cnc2n1
inactive: Potency [1] | Potency [2] | Potency [3] | outcome [15] | outcome [4] | outcome [5] | Potency [6] | activation [8] -2.94% | outcome [9] | outcome [10] | Potency [11] | outcome [12] | Potency [16] | Potency [13] | Potency [14]

Oc1ccc(-c2nc(-c3ccc(F)cc3)c(-c3ccncc3)[nH]2)cc1
inactive: Potency [1] | Potency [2] | outcome [15] | outcome [4] | outcome [5] | Potency [6] | Potency [7] | activation [8] -3.81% | outcome [9] | outcome [10] | Potency [11] | outcome [12] | Potency [16] | Potency [13] | outcome [19]
active: Potency [3] 56.2 µM

O=C(O)c1cccnc1Nc1cccc(C(F)(F)F)c1
inactive: Potency [1] | Potency [2] | Potency [3] | outcome [15] | outcome [5] | Potency [6] | Potency [7] | activation [8] 1.5% | outcome [9] | outcome [10] | Potency [11] | outcome [12] | Potency [16] | Potency [13] | Potency [14] | outcome [19]

O=C(NCC1CCCCN1)c1cc(OCC(F)(F)F)ccc1OCC(F)(F)F (stereo not drawn)
inactive: outcome [4] | activation [8] -4.44% | outcome [10] | Potency [11] | Potency [14]

CCOC(=O)C(C)Oc1cccc2c(=O)n(CC(=O)Nc3ccc4c(c3)OCCO4)ccc12 (stereo not drawn)
inactive: Potency [1] | Potency [2] | Potency [3] | outcome [15] | outcome [5] | Potency [6] | outcome [9] | Potency [16] | Potency [13] | Potency [14] | outcome [19]

Cc1cccc(C#Cc2ccccc2)n1
inactive: Potency [1] | Potency [2] | outcome [15] | outcome [4] | outcome [5] | Potency [6] | activation [8] -5.31% | outcome [9] | outcome [10] | Potency [11] | outcome [12] | Potency [14] | outcome [19] | outcome [17]
active: Potency [7] 8.2 µM

O=C1c2ccccc2-c2n[nH]c3cccc1c23
inactive: Potency [1] | Potency [2] | Potency [3] | outcome [15] | outcome [4] | outcome [5] | Potency [6] | outcome [18] | Potency [7] | activation [8] 0.75% | outcome [10] | Potency [11] | Potency [16] | Potency [14] | outcome [17]
active: Potency [13] 21.3 µM

O=C1c2c(O)cc(O)cc2OC(c2ccc(O)c(O)c2)C1O (stereo not drawn)
active: Potency [1] 8.44 µM | Potency [2] 2.67 µM | Potency [3] 0.0084 µM
-0.133%: viability change [20]
inactive: outcome [15] | outcome [4] | outcome [5] | Potency [7] | activation [8] 0% | Potency [20] | outcome [9] | outcome [10] | Potency [11] | Potency [13] | Potency [14] | outcome [19] | outcome [17]
